Screening results (PubChem)
Sampled rows, rich in hits. Any-hit rate of the full collection: about 3.5%.
GPR151 ag: activators of human GPR151; Q8TDV0; PathHunter beta-arrestin GPR151 cells, luminescence; activation, % at 11.2 µM; actives 1% (n = 650,000); in the data active means activation above about 4.9%;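 further: 0% = median of compound wells and 100% = cells with positive control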
TEAD-YAP block: TEAD-YAP interaction inhibition; HEK-TIYL cells, TEAD-Gal4/YAP UAS-luciferase luminescence; inhibition, % at 9.12 µM; actives 1.4% (n = 640,000); in the data active means inhibition above about 32%;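 further: 0% = median of test compound wells and 100% = reference inhibitor wells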
MITF primary: blocks human microphthalmia-associated transcription factor; inhibition, % at 2.6 µM; AlphaScreen MITF homodimerization, bead proximity signal; actives 0.91% (n = 650,000); O75030; AID 1259374; in the data active means inhibition above about 50%;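 further: 0% = vehicle wells with protein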
FBW7 activator: activators of human E3 ligase FBW7; normalized activity (activation), % at 26.1 µM; AlphaScreen FBW7–phospho-cyclin E peptide binding, activator screen; AID 1259310; actives 0.13% (n = 650,000); Q969H0; in the data active means normalized activity above about 1.9%;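 further: purified mutant Fbw7 with reduced substrate affinity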
MITF confirm: confirmation of human MITF inhibitors; actives 16% (n = 4,700); inhibition, % at 2.6 µM; AlphaScreen MITF homodimerization, biotin/His-MITF beads; shares compounds with MITF primary;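 active means inhibition above a cutoff derived from the DMSO control wells, cut at about 28% in these data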;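 further: 0% = MITF dimer wells with DMSO only; inhibitors lower the bead chemiluminescence by keeping MITF from dimerizing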
AlphaScreen DR: AlphaScreen optical interference, dose response counter-screen | IC50, µM | AID 1259373 | AlphaScreen optical interference counterscreen, cell-free | shares compounds with MITF primary | actives 6% (n = 480); call rule not given here
AlphaScreen intf2: optically interferes with AlphaScreen signal; shares compounds with MITF primary; LysRS AlphaScreen counterscreen, signal interference, triplicate; inhibition, % at 2.6 µM; actives 7.6% (n = 4,700); AID 1259376;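 active means inhibition above a cutoff derived from the DMSO control wells, cut at about 30% in these data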
An asterisk follows results filed as active; / = not tested or not shown.

SMILES	GPR151 ag	TEAD-YAP block	MITF primary	FBW7 activator	MITF confirm	AlphaScreen intf2	others
O=C(N/N=C/c1cc(O)ccc1Br)c1cccnc1	1	66*	59*	-1	88*	100*
COC(=O)CCC(=O)Nc1sc(C)c(C)c1C(N)=O	1	-5	2	0	/	/
COCC(=O)N1CCN(Cc2nc3ccccc3[nH]2)CC1	2	-5	58*	0	3	15
Clc1ccccc1CN1CCN(c2ccccn2)CC1	-1	1	47	0	/	/
CCCCNCCCOc1ccc(OCC)cc1	0	7	51*	0	7	6
COc1ccccc1NC(=O)CN1CCN(Cc2nc3ccccc3n2C)CC1	-1	-8	67*	-1	9	14
O=[N+]([O-])c1ccccc1CN1CCN(CCOCCO)CC1	0	-1	62*	0	19	1
O=C(OCN1C(=O)c2ccccc2C1=O)c1cc2c(s1)CCC2	0	2	74*	0	77*	6	AlphaScreen DR=>7.1
CCOc1ccccc1Nc1nncc(=O)[nH]1	0	11	-3	0	/	/
COc1cccc(CN(CCN(C)C)C(=O)Nc2ccc(-c3cn[nH]c3)cc2)c1	-1	-12	1	0	/	/
Cc1cccc(-n2nc([N+](=O)[O-])c(=Nc3cccc(Cl)c3)n2O)c1	0	16	56*	0	0	0
O=C(c1cccnc1)N1CCN(Cc2cccc(Cl)c2)CC1	2	-3	65*	0	-6	9
O=C(NCCc1ccccc1)C1CCN(Cc2cccnc2)CC1	3	2	51*	0	8	21
Cc1ccc(C2(c3ccc(C)cc3)CC2C(=O)Nc2ccccc2F)cc1 (centres undefined)	0	4	6	0	/	/
Cc1[nH]c(=O)[nH]c1C(=O)CCCCC(=O)O	1	8	121*	0	113*	95*
CCN(CC)S(=O)(=O)c1ccc2[nH]c3nc(SCC(=O)Nc4ccc(C)c(Cl)c4)nnc3c2c1	2	5	-4	0	/	/
COc1ccc(CN2CCN(Cc3ccco3)CC2)cc1Br	0	2	72*	0	12	16
CC[n+]1c(I)ccc2cc(OC)ccc21	2	-2	-1	0	/	/
c1cc(-c2ccc3cnc(Nc4ccc(-n5cnc(N6CCOCC6)n5)cc4)nc3c2)ccn1	-1	-40	16	0	/	/
CC(C)Oc1ccc(C(=O)Nc2sc3c(c2C#N)CCC3)cc1	-1	1	8	0	/	/
COc1cc(CN2CCN(Cc3cccc(C)c3)CC2)c([N+](=O)[O-])cc1OC	0	0	73*	0	2	11
O=C(CSc1nnc(CCCN2C(=O)c3cccc4cccc(c34)C2=O)n1-c1ccccc1)NCc1ccccn1	1	13	-1	0	/	/
COc1cccc2sc(N(Cc3cccnc3)C(=O)C3CCCN3S(C)(=O)=O)nc12 (centres undefined)	1	3	-2	0	/	/
FC(F)(F)C1=Nc2ccccc2N=C(c2ccccc2)C1	-1	-47	-5	0	/	/
COc1ccc(C(=O)c2ccc(N3CCOCC3)c([N+](=O)[O-])c2)c2ccccc12	0	-7	-2	0	/	/
SMILES	GPR151 ag	TEAD-YAP block	MITF primary	FBW7 activator	MITF confirm	AlphaScreen intf2	others
O=C(Nc1ccccc1C(=O)NCCc1ccccc1)c1ccccc1Cl	1	13	31	0	/	/
COc1cc(OC)cc(-n2nc(C(=O)N3CCCCCC3)c3ccccc3c2=O)c1	1	-3	0	0	/	/
CC(C)C(=O)N=C1SC2CS(=O)(=O)CC2N1Cc1ccccc1Cl (centres undefined)	0	-8	11	1	/	/
O=C(c1cccs1)N1CCN(Cc2ccccc2C(F)(F)F)CC1	1	4	70*	0	-5	0
O=C(NN1C(=O)/C(=C\c2ccco2)SC1=S)c1ccccc1Cl	0	1	35	0	/	/
O=C(Nc1ccon1)c1sc2cc(F)ccc2c1Cl	-2	-41	10	1	/	/
O=C1OC(c2ccc(Br)cc2)=N/C1=C\c1ccc(F)cc1	-2	8	10	0	/	/
CCCNc1nc(N2CCOCC2)ncc1C	-2	-8	5	0	/	/
COCCCNCCOc1c(C)cccc1C(C)(C)C	-1	-14	81*	0	13	10
